Assay results as given in PubChem BioAssay (NCATS).
Results filed as inconclusive are left out. Active and inactive are the calls of the source. Unless noted, the call rests on the fitted dose curve; in most records, active means well fitted curve in the direction sought with a large enough effect; inconclusive means small, poorly fitted or top-dose-only effect, or another doubt; inactive means no such curve, though single readings can be large; an effect the other way counts as inactive or inconclusive.

Assays:
[1] = target: Cytochrome P450 2C9 (Homo sapiens) (UniProt P11712); experiment: Cytochrome P450 family 2 subfamily C member 9 (CYP2C9) small molecule antagonists: luciferase biochemical (cell-free) qHTS assay (AID 1645842; active means well fitted curve in the direction sought with a large enough effect in the repeat runs; an effect the other way counts as inactive or inconclusive; further: nearly all actives have a fitted effect of over 55% in size; further: potency means the concentration at half of the fitted maximal effect)
Cytochrome P450 2C9 (Homo sapiens), sequence (P11712 whole entry, looked up): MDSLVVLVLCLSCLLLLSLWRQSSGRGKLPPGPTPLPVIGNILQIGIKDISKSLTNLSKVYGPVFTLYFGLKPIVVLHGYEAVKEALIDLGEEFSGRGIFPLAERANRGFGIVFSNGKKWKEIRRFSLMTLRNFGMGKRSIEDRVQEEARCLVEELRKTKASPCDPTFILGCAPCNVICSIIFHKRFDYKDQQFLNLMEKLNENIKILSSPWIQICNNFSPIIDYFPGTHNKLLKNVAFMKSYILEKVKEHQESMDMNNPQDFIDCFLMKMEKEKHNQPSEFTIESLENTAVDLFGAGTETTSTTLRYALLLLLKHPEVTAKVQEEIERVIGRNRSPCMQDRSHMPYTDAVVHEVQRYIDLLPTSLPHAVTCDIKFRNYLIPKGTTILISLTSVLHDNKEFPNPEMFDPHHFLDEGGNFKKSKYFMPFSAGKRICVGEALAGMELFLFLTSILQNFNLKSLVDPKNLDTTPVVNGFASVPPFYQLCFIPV
In short: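 Luminescence, after 20 min with luciferin detection reagent, reflected CYP2C9 turnover during a 1 h NADPH-driven reaction at 37C. Enzyme-substrate mix contained 0.4% bovine serum albumin and was preincubated with compound 10 min at room temperature.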

[2] = target: ATP-dependent 6-phosphofructokinase (Trypanosoma brucei brucei) (UniProt O15648); experiment: qHTS Assay to Find Inhibitors of T. brucei phosphofructokinase: hit validation (AID 492961); further: on the % scale 0 is the no-effect control and ±100 the full control effect
ATP-dependent 6-phosphofructokinase (Trypanosoma brucei brucei), sequence (O15648 whole entry, looked up): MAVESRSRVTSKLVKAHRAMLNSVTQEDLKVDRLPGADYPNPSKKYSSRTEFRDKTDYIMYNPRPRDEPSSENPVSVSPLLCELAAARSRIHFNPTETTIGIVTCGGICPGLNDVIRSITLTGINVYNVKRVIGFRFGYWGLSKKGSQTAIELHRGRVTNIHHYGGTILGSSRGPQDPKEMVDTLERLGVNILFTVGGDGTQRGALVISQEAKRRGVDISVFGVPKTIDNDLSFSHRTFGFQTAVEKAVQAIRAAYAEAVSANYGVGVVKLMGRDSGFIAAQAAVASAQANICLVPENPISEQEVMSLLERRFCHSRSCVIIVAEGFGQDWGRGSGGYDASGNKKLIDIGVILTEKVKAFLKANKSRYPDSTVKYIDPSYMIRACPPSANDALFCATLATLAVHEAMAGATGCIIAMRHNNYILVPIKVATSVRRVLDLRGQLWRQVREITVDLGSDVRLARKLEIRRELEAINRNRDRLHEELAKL
In short: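 Luminescence from ADP-Glo reports ADP generated as T. brucei PFK (1.25 nM) phosphorylates 0.5 mM fructose-6-phosphate using 0.1 mM ATP. Reactions ran 45 min at room temperature, pH 8.0.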

[3] = target: Luciferin 4-monooxygenase (Photinus pyralis) (UniProt P08659); experiment: Biochemical firefly luciferase enzyme assay for NPC (AID 624030); further: potency means the concentration at half of the fitted maximal effect; nearly all actives have a fitted effect of over 70% in size
Luciferin 4-monooxygenase (Photinus pyralis), sequence (P08659 whole entry, looked up): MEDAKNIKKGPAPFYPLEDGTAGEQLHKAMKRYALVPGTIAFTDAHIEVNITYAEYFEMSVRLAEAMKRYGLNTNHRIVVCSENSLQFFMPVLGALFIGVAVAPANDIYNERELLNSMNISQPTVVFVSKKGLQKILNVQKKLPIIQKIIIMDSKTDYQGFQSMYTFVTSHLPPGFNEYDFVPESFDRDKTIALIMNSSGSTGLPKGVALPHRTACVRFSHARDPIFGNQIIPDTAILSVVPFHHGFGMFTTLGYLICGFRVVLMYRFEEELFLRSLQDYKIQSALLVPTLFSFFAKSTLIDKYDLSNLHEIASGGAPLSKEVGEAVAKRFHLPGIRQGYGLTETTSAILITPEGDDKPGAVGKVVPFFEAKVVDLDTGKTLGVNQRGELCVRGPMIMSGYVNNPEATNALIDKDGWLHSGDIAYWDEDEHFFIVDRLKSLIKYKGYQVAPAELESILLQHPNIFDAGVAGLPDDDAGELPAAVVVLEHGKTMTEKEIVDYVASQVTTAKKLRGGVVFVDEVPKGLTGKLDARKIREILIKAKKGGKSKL
In short: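 Purified P. pyralis luciferase at 10 nM in 50 mM Tris Acetate (final), luminescence read within 5 minutes of enzyme addition to compounds. Activity normalised to PTC124 versus DMSO; concentration-response curves classed by r2, magnitude and activity.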

[4] = S16 Schwann cell viability assay (CellTiter-Glo assay) (AID 624031);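 further: cellular ATP luminescence as a viability measure; plate controls were DMSO-treated cells for no effect and cell-free wells for full effect; nearly all actives have a fitted effect of over 70% in size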
In short: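 Luminescent ATP read-out (CellTiter-Glo) after 24 h compound exposure of native S16 rat Schwann cells at 37 °C. Signals were normalized between cell-free wells and DMSO-treated cells, set as 0% activity.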

[5] = S16 Schwann cell PMP22 intronic element firefly luciferase assay (AID 624032);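 further: plate controls were DMSO for no effect and PTC124 positive control mean for full effect; nearly all actives have a fitted effect of over 30% in size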
In short: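 Rat S16 Schwann cells stably carrying firefly luciferase driven by a PMP22 intronic element, in 10% FBS, treated 24 h at 37 C. ONE-Glo luminescence normalized to PTC124 control and DMSO (0%); curves classed by r2, magnitude and activity.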

[6] = S16 Schwann cell PMP22 intronic element beta-lactamase assay (AID 624044; calls by dose curve;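 further: 0% = DMSO and -100% = potassium clavulanate positive control; nearly all actives have a fitted effect of over 15% in size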)
In short: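 Rat S16 Schwann cells with beta-Lac driven by a PMP22 intronic element, compound-treated 24 h at 37 °C. LiveBLAzer FRET B/G read: 460 nm normalized to potassium clavulanate vs DMSO; 535 nm FRET as viability; concentration-effect curves classified.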

[7] = target: Phospholipid hydroperoxide glutathione peroxidase GPX4 (Homo sapiens) (UniProt P36969); experiment: Primary qHTS Assay for Inhibitors of Recombinant Selenoprotein Glutathione Peroxidase 4 (GPX4) (AID 1845192); further: nearly all actives have a fitted effect of over 65% in size
Phospholipid hydroperoxide glutathione peroxidase GPX4 (Homo sapiens), sequence (P36969 whole entry, looked up): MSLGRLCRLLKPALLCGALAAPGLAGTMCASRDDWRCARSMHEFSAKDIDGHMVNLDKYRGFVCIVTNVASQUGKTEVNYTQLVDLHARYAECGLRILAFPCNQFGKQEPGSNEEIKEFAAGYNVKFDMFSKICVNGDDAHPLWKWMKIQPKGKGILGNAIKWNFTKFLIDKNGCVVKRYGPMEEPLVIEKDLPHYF
In short: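 GR-coupled assay: recombinant GPX4 preincubated 30 min with compound at room temperature; final 200 nM GPX4, 1 mM GSH, 0.5 mM cumene hydroperoxide, 0.5 mM NADPH, 100 nM GR, 0.01% BSA, pH 7.5 Tris. NADPH fluorescence (340/450 nm) read at 0 and 15 min.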

[8] = qHTS profiling for inhibitors of Plasmodium falciparum proliferation (AID 504749);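 further: 0% = DMSO vehicle and full inhibition = artemisinin control; nearly all actives have a fitted effect of over 60% in size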; conditions: P. falciparum in erythrocytes, SYBR Green DNA, 72 h, at 28.7 µM (top of the series)
In short: (§1)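 Readout was DNA-dye fluorescence from lysed cultures, ex 485/em 535 nm. Parasitized red cells had grown 72 h with compound; data scaled between 0.29 uM artemisinin and DMSO wells and corrected using vehicle-only plates.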

3D7 = experiment: as above; conditions: P. falciparum in erythrocytes, SYBR Green DNA, 72 h; series mostly up to 12.8 µM
In short: as §1

7G8 = experiment: as above; conditions: P. falciparum in erythrocytes, SYBR Green DNA, 72 h; series mostly up to 12.8 µM
In short: as §1

AA1029 = experiment: as above; conditions: P. falciparum in erythrocytes, SYBR Green DNA, 72 h; series mostly up to 12.8 µM
In short: as §1

AS120 = experiment: as above; conditions: P. falciparum in erythrocytes, SYBR Green DNA, 72 h; series mostly up to 12.8 µM
In short: as §1

ATS189 = experiment: as above; conditions: P. falciparum in erythrocytes, SYBR Green DNA, 72 h; series mostly up to 12.8 µM
In short: as §1

C2A = experiment: as above; conditions: P. falciparum in erythrocytes, SYBR Green DNA, 72 h; series mostly up to 12.8 µM
In short: as §1

CP185 = experiment: as above; conditions: P. falciparum in erythrocytes, SYBR Green DNA, 72 h; series mostly up to 12.8 µM
In short: as §1

CP191 = experiment: as above; conditions: P. falciparum in erythrocytes, SYBR Green DNA, 72 h; series mostly up to 12.8 µM
In short: as §1

CP192 = experiment: as above; conditions: P. falciparum in erythrocytes, SYBR Green DNA, 72 h; series mostly up to 12.8 µM
In short: as §1

CP194 = experiment: as above; conditions: P. falciparum in erythrocytes, SYBR Green DNA, 72 h; series mostly up to 12.8 µM
In short: as §1

CP201 = experiment: as above; conditions: P. falciparum in erythrocytes, SYBR Green DNA, 72 h; series mostly up to 12.8 µM
In short: as §1

CP203 = experiment: as above; conditions: P. falciparum in erythrocytes, SYBR Green DNA, 72 h; series mostly up to 12.8 µM
In short: as §1

CP211 = experiment: as above; conditions: P. falciparum in erythrocytes, SYBR Green DNA, 72 h; series mostly up to 12.8 µM
In short: as §1

CP215 = experiment: as above; conditions: P. falciparum in erythrocytes, SYBR Green DNA, 72 h; series mostly up to 12.8 µM
In short: as §1

CP217 = experiment: as above; conditions: P. falciparum in erythrocytes, SYBR Green DNA, 72 h; series mostly up to 12.8 µM
In short: as §1

CP237 = experiment: as above; conditions: P. falciparum in erythrocytes, SYBR Green DNA, 72 h; series mostly up to 12.8 µM
In short: as §1

CP238 = experiment: as above; conditions: P. falciparum in erythrocytes, SYBR Green DNA, 72 h; series mostly up to 12.8 µM
In short: as §1

CP247 = experiment: as above; conditions: P. falciparum in erythrocytes, SYBR Green DNA, 72 h; series mostly up to 12.8 µM
In short: as §1

CP250 = experiment: as above; conditions: P. falciparum in erythrocytes, SYBR Green DNA, 72 h; series mostly up to 12.8 µM
In short: as §1

CP252 = experiment: as above; conditions: P. falciparum in erythrocytes, SYBR Green DNA, 72 h; series mostly up to 12.8 µM
In short: as §1

CP256 = experiment: as above; conditions: P. falciparum in erythrocytes, SYBR Green DNA, 72 h; series mostly up to 12.8 µM
In short: as §1

CP260 = experiment: as above; conditions: P. falciparum in erythrocytes, SYBR Green DNA, 72 h; series mostly up to 12.8 µM
In short: as §1

CP262 = experiment: as above; conditions: P. falciparum in erythrocytes, SYBR Green DNA, 72 h; series mostly up to 12.8 µM
In short: as §1

CP265 = experiment: as above; conditions: P. falciparum in erythrocytes, SYBR Green DNA, 72 h; series mostly up to 12.8 µM
In short: as §1

CP266 = experiment: as above; conditions: P. falciparum in erythrocytes, SYBR Green DNA, 72 h; series mostly up to 12.8 µM
In short: as §1

CP268 = experiment: as above; conditions: P. falciparum in erythrocytes, SYBR Green DNA, 72 h; series mostly up to 12.8 µM
In short: as §1

CP269 = experiment: as above; conditions: P. falciparum in erythrocytes, SYBR Green DNA, 72 h; series mostly up to 12.8 µM
In short: as §1

CP286 = experiment: as above; conditions: P. falciparum in erythrocytes, SYBR Green DNA, 72 h; series mostly up to 12.8 µM
In short: as §1

CP291 = experiment: as above; conditions: P. falciparum in erythrocytes, SYBR Green DNA, 72 h; series mostly up to 12.8 µM
In short: as §1

CP297 = experiment: as above; conditions: P. falciparum in erythrocytes, SYBR Green DNA, 72 h; series mostly up to 12.8 µM
In short: as §1

CP305 = experiment: as above; conditions: P. falciparum in erythrocytes, SYBR Green DNA, 72 h; series mostly up to 12.8 µM
In short: as §1

CP315 = experiment: as above; conditions: P. falciparum in erythrocytes, SYBR Green DNA, 72 h; series mostly up to 12.8 µM
In short: as §1

CP325 = experiment: as above; conditions: P. falciparum in erythrocytes, SYBR Green DNA, 72 h; series mostly up to 12.8 µM
In short: as §1

CP329 = experiment: as above; conditions: P. falciparum in erythrocytes, SYBR Green DNA, 72 h; series mostly up to 12.8 µM
In short: as §1

CP335 = experiment: as above; conditions: P. falciparum in erythrocytes, SYBR Green DNA, 72 h; series mostly up to 12.8 µM
In short: as §1

DFO2036 = experiment: as above; conditions: P. falciparum in erythrocytes, SYBR Green DNA, 72 h; series mostly up to 12.8 µM
In short: as §1

DIV17 = experiment: as above; conditions: P. falciparum in erythrocytes, SYBR Green DNA, 72 h; series mostly up to 12.8 µM
In short: as §1

DIV30 = experiment: as above; conditions: P. falciparum in erythrocytes, SYBR Green DNA, 72 h; series mostly up to 12.8 µM
In short: as §1

Dd2 = experiment: as above; conditions: P. falciparum in erythrocytes, SYBR Green DNA, 72 h; series mostly up to 12.8 µM
In short: as §1

ECU = experiment: as above; conditions: P. falciparum in erythrocytes, SYBR Green DNA, 72 h; series mostly up to 12.8 µM
In short: as §1

FAB9 = experiment: as above; conditions: P. falciparum in erythrocytes, SYBR Green DNA, 72 h; series mostly up to 12.8 µM
In short: as §1

GB4 = experiment: as above; conditions: P. falciparum in erythrocytes, SYBR Green DNA, 72 h; series mostly up to 12.8 µM
In short: as §1

HB3 = experiment: as above; conditions: P. falciparum in erythrocytes, SYBR Green DNA, 72 h; series mostly up to 12.8 µM
In short: as §1

ICS = experiment: as above; conditions: P. falciparum in erythrocytes, SYBR Green DNA, 72 h; series mostly up to 12.8 µM
In short: as §1

JCK = experiment: as above; conditions: P. falciparum in erythrocytes, SYBR Green DNA, 72 h; series mostly up to 12.8 µM
In short: as §1

N140 = experiment: as above; conditions: P. falciparum in erythrocytes, SYBR Green DNA, 72 h; series mostly up to 12.8 µM
In short: as §1

P93_24 = experiment: as above; conditions: P. falciparum in erythrocytes, SYBR Green DNA, 72 h; series mostly up to 12.8 µM
In short: as §1

P94_40 = experiment: as above; conditions: P. falciparum in erythrocytes, SYBR Green DNA, 72 h; series mostly up to 12.8 µM
In short: as §1

PAD = experiment: as above; conditions: P. falciparum in erythrocytes, SYBR Green DNA, 72 h; series mostly up to 12.8 µM
In short: as §1

PC15 = experiment: as above; conditions: P. falciparum in erythrocytes, SYBR Green DNA, 72 h; series mostly up to 12.8 µM
In short: as §1

PC26 = experiment: as above; conditions: P. falciparum in erythrocytes, SYBR Green DNA, 72 h; series mostly up to 12.8 µM
In short: as §1

PC49 = experiment: as above; conditions: P. falciparum in erythrocytes, SYBR Green DNA, 72 h; series mostly up to 12.8 µM
In short: as §1

SC27B = experiment: as above; conditions: P. falciparum in erythrocytes, SYBR Green DNA, 72 h; series mostly up to 12.8 µM
In short: as §1

TAB109 = experiment: as above; conditions: P. falciparum in erythrocytes, SYBR Green DNA, 72 h; series mostly up to 12.8 µM
In short: as §1

TAB113 = experiment: as above; conditions: P. falciparum in erythrocytes, SYBR Green DNA, 72 h; series mostly up to 12.8 µM
In short: as §1

TAB165 = experiment: as above; conditions: P. falciparum in erythrocytes, SYBR Green DNA, 72 h; series mostly up to 12.8 µM
In short: as §1

W2 = experiment: as above; conditions: P. falciparum in erythrocytes, SYBR Green DNA, 72 h; series mostly up to 12.8 µM
In short: as §1

CCOc1ccc2nc(N3CCC(C(=O)Nc4ccccc4CC)CC3)sc2c1
active: Potency [1] 6.01 µM

Nc1nc(NC2CC2)c2ncn([C@H]3C=C[C@@H](CO)C3)c2n1
inactive: outcome [2] | outcome [4] | Potency [5] | Potency [6] | Potency [1] | Potency [7] | activity, negative = inhibition ([8]; parasite line A) 8.14% | activity, negative = inhibition ([8]; parasite line B) 1.25% | Potency (3D7) | Potency (7G8) | Potency (AA1029) | Potency (AS120) | Potency (ATS189) | Potency (C2A) | Potency (CP185) | Potency (CP191) | Potency (CP192) | Potency (CP194) | Potency (CP201) | Potency (CP203) | Potency (CP211) | Potency (CP215) | Potency (CP217) | Potency (CP237) | Potency (CP238) | Potency (CP247) | Potency (CP250) | Potency (CP252) | Potency (CP256) | Potency (CP260) | Potency (CP262) | Potency (CP265) | Potency (CP266) | Potency (CP268) | Potency (CP269) | Potency (CP286) | Potency (CP291) | Potency (CP297) | Potency (CP305) | Potency (CP315) | Potency (CP325) | Potency (CP329) | Potency (CP335) | Potency (DFO2036) | Potency (DIV17) | Potency (DIV30) | Potency (Dd2) | Potency (ECU) | Potency (FAB9) | Potency (GB4) | Potency (HB3) | Potency (ICS) | Potency (JCK) | Potency (N140) | Potency (P93_24) | Potency (P94_40) | Potency (PAD) | Potency (PC15) | Potency (PC26) | Potency (PC49) | Potency (SC27B) | Potency (TAB109) | Potency (TAB113) | Potency (TAB165) | Potency (W2)
active: Potency [3] 11.4 µM
